Values joined by “and” are separate entries in the source; they are usually repeats but may differ in a detail not shown here. Equal values may be shown once. Inconclusive results are not listed. Entries that show only a call come without a potency. Unmarked numbers belong to inactive results. Active and inactive are the calls of the source. Unless noted, calls follow the shape of the dose curve; as a rule, active = well fitted curve in the direction sought with a large enough effect; inconclusive = small, poorly fitted or top-dose-only effect, or another doubt; inactive = no such curve, though single readings can be large; an effect the other way counts as inactive or inconclusive.
Assays:
[1] = target: Cellular tumor antigen p53 (Homo sapiens) (UniProt P04637); assay: Primary qHTS for small molecule compounds that upregulate eGFP-tagged delta133p53alpha (in N-terminal) cells. (AID 2060322); conditions: NCI-H358 eGFP-delta133p53alpha fluorescence, 24 h; activation: hits give high values; also: series mostly up to about 56 µM; nearly all actives have a fitted effect of over 75% in size
Outline: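 NCI-H358 cells pre-induced 24 h with 10 ng/ml doxycycline to express N-terminal eGFP-delta133p53alpha, then dosed 24 h at 37C without doxycycline; fixed, Hoechst-stained, GFP intensity by laser scanning cytometry, normalized to DMSO (0%) and 57.5 uM 5-azacytidine (100%).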

[2] = target: Cellular tumor antigen p53 (Homo sapiens) (UniProt P04637); assay: Primary qHTS for small molecule compounds that upregulate eGFP-tagged delta133p53alpha (in C-terminal) cells. (AID 2060324)
Outline: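 In this qHTS, GFP-tagged delta133p53alpha levels are measured in fixed NCI-H358 cells after 24 h compound exposure at 37 °C. The cells are pre-induced with 100 ng/ml doxycycline, and signal is normalized to DMSO-treated wells as 0%.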

[3] = target: Aldehyde dehydrogenase, mitochondrial (Homo sapiens) (UniProt P05091); assay: qHTS for Inhibitors of the Aldehyde Dehydrogenase Family (ALDH2) Validation screens (AID 2061302; active = well fitted inhibition curve with a large enough effect; title and protocol of this record describe different tests)
[4] = target: Retinaldehyde dehydrogenase 3 (Homo sapiens) (UniProt P47895); assay: qHTS for Inhibitors of the Aldehyde Dehydrogenase Family (ALDH1A3) Validation screen (AID 2061312); also: nearly all actives have a fitted effect of over 45% in size
[5] = BET inhibitor-based combinations targeting novel dependencies in MECOM-rearranged (r) AML: SET-2 cell line (AID 2202231); conditions: SET-2 AML cells viability, CellTiter-Glo luminescence, 48 h; viability: hits give low values, concentration not given here; also: nearly all actives have a fitted effect of over 35% in size; also: potency is read from the fitted curve at half-maximal effect
Outline: (§1)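 Cells were plated at 500 per well and exposed to an 11-point dose series of each drug for 48 hr. Viability was measured by CellTiter-Glo luminescence, normalized to DMSO and empty-well controls, and summarized as AUC and per-cell-line Z-AUC.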

[6] = BET inhibitor-based combinations targeting novel dependencies in MECOM-rearranged (r) AML: UCSD-AML1 cell line (AID 2202235); also: nearly all actives have a fitted effect of over 40% in size; also: potency is read from the fitted curve at half-maximal effect
Outline: (§2)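 Activity is given as area under the curve and as Z-AUC, mean-centred within each cell line. It comes from 11-point dose curves normalized to DMSO and empty wells. CellTiter-Glo luminescence was read after 48 hr drug exposure of 500 cells/well.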

[7] = BET inhibitor-based combinations targeting novel dependencies in MECOM-rearranged (r) AML: AML-194 cell line (AID 2202237; also: nearly all actives have a fitted effect of over 40% in size; also: potency is read from the fitted curve at half-maximal effect)
Outline: as §1

[8] = BET inhibitor-based combinations targeting novel dependencies in MECOM-rearranged (r) AML: OCI-AML3 cell line (AID 2202232); conditions: Potency: OCI-AML3 viability; also: nearly all actives have a fitted effect of over 35% in size; also: potency is read from the fitted curve at half-maximal effect
Outline: as §1

[9] = BET inhibitor-based combinations targeting novel dependencies in MECOM-rearranged (r) AML: MV-4-11 cell line (AID 2202233); also: nearly all actives have a fitted effect of over 45% in size; also: potency is read from the fitted curve at half-maximal effect
Outline: as §2

[10] = BET inhibitor-based combinations targeting novel dependencies in MECOM-rearranged (r) AML: HNT-34 cell line (AID 2202234); also: nearly all actives have a fitted effect of over 35% in size; also: potency is read from the fitted curve at half-maximal effect
Outline: as §2

[11] = BET inhibitor-based combinations targeting novel dependencies in MECOM-rearranged (r) AML: AML-191 cell line (AID 2202236; also: nearly all actives have a fitted effect of over 35% in size; also: potency is read from the fitted curve at half-maximal effect)
Outline: as §1

[12] = target: Aldehyde dehydrogenase, mitochondrial (Homo sapiens) (UniProt P05091); assay: qHTS for Inhibitors of the Aldehyde Dehydrogenase Family (ALDH2) Confirmatory screens (AID 2061303; active = well fitted inhibition curve with a large enough effect; title and protocol of this record describe different tests; also: nearly all actives have a fitted effect of over 45% in size)
[13] = target: Retinaldehyde dehydrogenase 3 (Homo sapiens) (UniProt P47895); assay: qHTS for Inhibitors of the Aldehyde Dehydrogenase Family (ALDH1A3) Confirmatory screens (AID 2061311); also: nearly all actives have a fitted effect of over 60% in size; also: potency is read from the fitted curve at half-maximal effect
[14] = target: Retinal dehydrogenase 2 (Homo sapiens) (UniProt O94788); assay: qHTS for Inhibitors of the Aldehyde Dehydrogenase Family (ALDH1A2) Confirmation screens (AID 2061314); also: nearly all actives have a fitted effect of over 65% in size
[15] = target: Aldehyde dehydrogenase 1A1 (Homo sapiens) (UniProt P00352); assay: qHTS for Inhibitors of the Aldehyde Dehydrogenase Family (ALDH1A1) Confirmatory screens (AID 2061316); also: nearly all actives have a fitted effect of over 65% in size; also: potency is read from the fitted curve at half-maximal effect

Sequence of Cellular tumor antigen p53 (Homo sapiens) (P04637 whole entry, looked up): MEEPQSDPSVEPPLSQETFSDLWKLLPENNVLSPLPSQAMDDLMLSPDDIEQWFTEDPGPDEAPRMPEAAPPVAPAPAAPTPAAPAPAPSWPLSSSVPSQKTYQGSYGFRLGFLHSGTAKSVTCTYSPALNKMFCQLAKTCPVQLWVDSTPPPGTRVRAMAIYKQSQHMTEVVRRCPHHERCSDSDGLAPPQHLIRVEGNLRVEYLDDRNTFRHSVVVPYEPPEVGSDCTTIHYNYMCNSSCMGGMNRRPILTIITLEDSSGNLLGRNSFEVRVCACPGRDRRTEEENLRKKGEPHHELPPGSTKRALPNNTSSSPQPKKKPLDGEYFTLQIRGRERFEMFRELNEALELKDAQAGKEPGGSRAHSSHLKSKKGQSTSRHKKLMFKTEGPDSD

Row | SMILES | activation [1] | Potency [2] | Potency [3] | Potency [4] | Potency [5] | Potency [6] | Potency [7] | Potency [8] | Potency [9] | Potency [10] | Potency [11] | viability [5] [%] | Potency [12] | Potency [13] | Potency [14] | Potency [15]
1 | Cn1cnc([N+](=O)[O-])c1Sc1ncnc2nc[nH]c12 | -10% | inactive | inactive | inactive | 1.66 µM (active) | inactive | 0.468 µM (active) | – | – | – | – | – | – | – | – | –
2 | COc1ccc([C@@H]2Sc3ccccc3N(CCN(C)C)C(=O)[C@@H]2OC(C)=O)cc1 | 17.5% and -3.98% | inactive | inactive | inactive | – | inactive | inactive | inactive | inactive | inactive | inactive | – | – | – | – | –
3 | NCCCCCC(=O)O | 2.82% and -3.41% | inactive | inactive | inactive | – | inactive | inactive | – | inactive | inactive | inactive | 112 | – | – | – | –
4 | Clc1ccc(C(c2ccc(Cl)cc2)n2cc[n+](CC(OCc3ccc(Cl)cc3Cl)c3ccc(Cl)cc3Cl)c2)cc1 (centres undefined) | 29.4% | inactive | inactive | inactive | – | – | – | 5.9 µM (active) | 8.33 µM (active) | 9.34 µM (active) | 18.6 µM (active) | – | – | – | – | –
5 | NC12CC3CC(CC(C3)C1)C2 | 1.69% and 3.9% | inactive | inactive | inactive | – | inactive | – | – | inactive | inactive | inactive | 106 | – | – | – | –
6 | NC(=O)c1ncn([C@@H]2O[C@H](CO)[C@@H](O)[C@H]2O)n1 | 6.69% and -41.3% | inactive | inactive | inactive | 20.9 µM (active) | 18.6 µM (active) | – | – | 23.5 µM (active) | 16.6 µM (active) | – | – | – | – | – | –
7 | CC/C(=C(\c1ccccc1)c1ccc(OCCN(C)C)cc1)c1ccccc1 | -17.6% and -12.3% and -27% | inactive | inactive | inactive | 12.1 µM (active) | – | – | – | 15.2 µM (active) | 15.2 µM (active) | – | – | – | – | – | –
8 | CC(C)c1ccc2c(c1)c(SC(C)(C)C)c(CC(C)(C)C(=O)O)n2Cc1ccc(Cl)cc1 | 10.9% and -49% | inactive | inactive | inactive | – | inactive | – | 20.9 µM (active) | 20.9 µM (active) | 23.5 µM (active) | 20.9 µM (active) | – | – | – | – | –
9 | NC(N)=NC(=O)c1nc(Cl)c(N)nc1N | 11.3% and -28.8% and -10.6% | inactive | inactive | inactive | – | 30.3 µM (active) | – | 9.59 µM (active) | 13.5 µM (active) | – | – | – | – | – | – | –
10 | O=c1c(-c2ccc(O)cc2)coc2cc(O)cc(O)c12 | -2.22% and -24.3% and -49.4% | inactive | inactive | inactive | 42.8 µM (active) | – | – | – | 34 µM (active) | 21.5 µM (active) | 42.8 µM (active) | – | – | – | – | –
11 | O=C(c1ccc(OCCN2CCCCC2)cc1)c1c(-c2ccc(O)cc2)sc2cc(O)ccc12 | 20.9% and -56% | inactive | inactive | inactive | – | inactive | 20.9 µM (active) | 11.8 µM (active) | – | – | – | – | – | – | – | –
12 | NCCc1ccc(O)c(O)c1 | -4.36% and 11.8% | inactive | inactive | inactive | – | inactive | inactive | – | 18.6 µM (active) | – | inactive | 112 | – | – | – | –
13 | c1ccc([C@H]2CN3CCSC3=N2)cc1 | 15.3% and -0.374% | inactive | inactive | inactive | – | inactive | inactive | – | – | inactive | inactive | 112 | – | – | – | –
14 | O=C(c1cc(O)c(O)c([N+](=O)[O-])c1)c1ccccc1F | -61.3% | inactive | – | – | – | – | – | – | – | – | – | – | inactive | 3.18 µM (active) | inactive | 12.7 µM (active)
15 | NC(=O)OCC(COC(N)=O)c1ccccc1 | -10.4% and 18.4% and 1.5% | inactive | inactive | – | – | inactive | inactive | inactive | inactive | – | inactive | 119 | – | – | – | –
16 | Nc1nc(OCc2ccccc2)c2[nH]cnc2n1 | 4.06% | inactive | inactive | inactive | – | inactive | inactive | – | – | – | – | – | – | – | – | –
17 | CN(C)C/C=C(/c1ccc(Br)cc1)c1cccnc1 | -2.82% and -52.8% | inactive | – | – | – | – | – | – | – | – | – | – | inactive | inactive | – | inactive
18 | NCCc1cnc[nH]1 | -5.21% and -25.1% and -31.8% | inactive | inactive | – | – | inactive | inactive | inactive | 8.33 µM (active) | inactive | inactive | 93.4 | – | – | – | –
19 | CC(C)(C)C(=O)Oc1ccc(S(=O)(=O)Nc2ccccc2C(=O)NCC(=O)O)cc1 | -5.86% and -2.63% and -11.2% | inactive | inactive | – | – | inactive | inactive | inactive | inactive | inactive | inactive | 111 | – | – | – | –

Reference: PubChem BioAssay (NCATS)
